# Test results as given in PubChem BioAssay (NCATS).
# Records with an inconclusive call do not appear. A number with no mark means an inactive call. The source made the active and inactive calls. Unless noted, calls follow the shape of the dose curve; as a rule, active = well fitted curve in the direction sought with a large enough effect; inconclusive = small, poorly fitted or top-dose-only effect, or another doubt; inactive = no such curve, though single readings can be large; an effect the other way counts as inactive or inconclusive.
# Columns and labels:
# [1] = target: ATP-dependent 6-phosphofructokinase (Trypanosoma brucei brucei) (UniProt O15648); assay: qHTS Assay to Find Inhibitors of T. brucei phosphofructokinase: hit validation (AID 492961);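 also: luminescence reports ADP formed as PFK phosphorylates fructose-6-phosphate with ATP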
# Summary of the method: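 In this biochemical qHTS validation, titrated compounds were tested against 1.25 nM PFK with 0.1 mM ATP and 0.5 mM F6P. Percent activity came from controls lacking or containing enzyme.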
# [2] = target: Ubiquitin carboxyl-terminal hydrolase 1 (Homo sapiens) (UniProt O94782); assay: Inhibitors of USP1/UAF1: Pilot qHTS (AID 504865);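 also: rhodamine fluorescence freed from ubiquitin-rhodamine substrate followed over time; top concentration of the series differs between compounds; nearly all actives have a fitted effect of over 35% in size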
# Summary of the method: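 USP1/UAF1 complex at 1 nM preincubated 15 min at room temperature with compound, then Ub-Rho substrate added at 150 nM final. Fluorescence (480/540 nm) read kinetically in 50 mM HEPES pH 7.8, 0.5 mM EDTA, 1 mM TCEP, 0.1 mg/ml BSA, 0.01% Tween-20.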
# [3] = target: Luciferin 4-monooxygenase (Photinus pyralis) (UniProt P08659); assay: Biochemical firefly luciferase enzyme assay for NPC (AID 624030);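 also: purified P. pyralis luciferase at 10 nM with luciferin and ATP substrate; nearly all actives have a fitted effect of over 70% in size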
# Summary of the method: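 Direct inhibition of firefly luciferase enzyme (10 nM final, 50 mM Tris Acetate) assessed by luminescence within 5 minutes. Percent activity scaled between DMSO and PTC124 positive control, with concentration-effect curves classified by fit quality and response.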
# [4] = S16 Schwann cell viability assay (CellTiter-Glo assay) (AID 624031);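 also: cellular ATP luminescence as a viability measure; nearly all actives have a fitted effect of over 70% in size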
# Summary of the method: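 This viability control uses native rat S16 Schwann cells grown in DMEM plus 10% FBS. After a 24 h compound treatment at 37 °C, CellTiter-Glo luminescence reports ATP content, scaled against DMSO-treated and cell-free wells.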
# [5] = S16 Schwann cell PMP22 intronic element firefly luciferase assay (AID 624032); also: nearly all actives have a fitted effect of over 30% in size
# Summary of the method: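 Luciferase reporter of PMP22 intronic-element expression in stably transfected S16 rat Schwann cells, read by ONE-Glo luminescence after 24 h compound exposure at 37 C. Activity scaled between DMSO (0%) and positive-control PTC124; concentration-effect curves quality-classified.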
# [6] = S16 Schwann cell PMP22 intronic element beta-lactamase assay (AID 624044; calls by dose curve; also: nearly all actives have a fitted effect of over 15% in size)
# Summary of the method: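 Rat S16 Schwann cells with beta-Lac driven by a PMP22 intronic element, compound-treated 24 h at 37 °C. LiveBLAzer FRET B/G read: 460 nm normalized to potassium clavulanate vs DMSO; 535 nm FRET as viability; concentration-effect curves classified.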
# [7] = target: Rap guanine nucleotide exchange factor 3 (Homo sapiens) (UniProt O95398); assay: Confirmatory qHTS for antagonist of cAMP-regulated guanine nucleotide exchange factor 3 (EPAC1) (AID 1645880); conditions: EPAC1 Rap1B-BODIPY-GDP exchange, fluorescence; activity, negative = inhibition: at 115 µM (top of the series); also: nearly all actives have a fitted effect of over 55% in size
# Summary of the method: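 Nucleotide exchange uses 100 nM EPAC1, 250 nM RAP1B-BODIPY-GDP and 50 uM GDP, with compounds in a concentration-titration series. After 5 min at room temperature, fluorescence (480 nm ex/540 nm em) is read every 5 min for 30 min. Data are normalized to control ATA and DMSO.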
# [8] = target: Rap guanine nucleotide exchange factor 3 (Homo sapiens) (UniProt O95398); assay: Confirmatory qHTS for agonist of cAMP-regulated guanine nucleotide exchange factor 3 (EPAC1) (AID 1645881);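 also: EPAC1 catalysed release of BODIPY-GDP from Rap1B seen as fluorescence loss; nearly all actives have a fitted effect of over 75% in size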
# [9] = target: Rap guanine nucleotide exchange factor 3 (Homo sapiens) (UniProt O95398); assay: Counterscreen qHTS for antagonist of cAMP-regulated guanine nucleotide exchange factor 3 (EPAC1) (AID 1645888);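 also: fluorescence loss as bound BODIPY-GDP is released from Rap1B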
# Summary of the method: (§1)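 Rap1B-BODIPY-GDP 250 nM + GDP 50 uM; cpds 7-pt, final 9.74 nM–152 uM (activator mode) or from 7.32 nM upwards (inhibitor mode); RT; FI 480/540 nm at 5 and 30 min, then ± cAMP, reread.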
# [10] = target: Rap guanine nucleotide exchange factor 3 (Homo sapiens) (UniProt O95398); assay: Counterscreen qHTS for agonist of cAMP-regulated guanine nucleotide exchange factor 3 (EPAC1) (AID 1645889); also: nearly all actives have a fitted effect of over 40% in size
# Summary of the method: as §1
# [11] = qHTS profiling for inhibitors of Plasmodium falciparum proliferation (AID 504749); also: nearly all actives have a fitted effect of over 60% in size; also: potency is read from the fitted curve at half-maximal effect; conditions: P. falciparum in erythrocytes, SYBR Green DNA, 72 h; parasite line A
# Summary of the method: (§2)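 Three-day growth assay of blood-stage parasites in erythrocytes (0.3% parasitemia, 2.5% hematocrit) at 37 C, 5% CO2, quantified by SYBR Green DNA staining after overnight detergent lysis.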
# 7G8 = assay: as above; conditions: P. falciparum in erythrocytes, SYBR Green DNA, 72 h; series mostly up to 28.7 µM
# Summary of the method: as §2
# AA1029 = assay: as above; conditions: P. falciparum in erythrocytes, SYBR Green DNA, 72 h; series mostly up to 28.7 µM
# Summary of the method: as §2
# AS120 = assay: as above; conditions: P. falciparum in erythrocytes, SYBR Green DNA, 72 h; series mostly up to 28.7 µM
# Summary of the method: as §2
# ATS189 = assay: as above; conditions: P. falciparum in erythrocytes, SYBR Green DNA, 72 h; series mostly up to 28.7 µM
# Summary of the method: as §2
# ATS95 = assay: as above; conditions: P. falciparum in erythrocytes, SYBR Green DNA, 72 h; series mostly up to 28.7 µM
# Summary of the method: as §2
# C2A = assay: as above; conditions: P. falciparum in erythrocytes, SYBR Green DNA, 72 h; series mostly up to 28.7 µM
# Summary of the method: as §2
# CP185 = assay: as above; conditions: P. falciparum in erythrocytes, SYBR Green DNA, 72 h; series mostly up to 28.7 µM
# Summary of the method: as §2
# CP191 = assay: as above; conditions: P. falciparum in erythrocytes, SYBR Green DNA, 72 h; series mostly up to 28.7 µM
# Summary of the method: as §2
# CP192 = assay: as above; conditions: P. falciparum in erythrocytes, SYBR Green DNA, 72 h; series mostly up to 28.7 µM
# Summary of the method: as §2
# CP194 = assay: as above; conditions: P. falciparum in erythrocytes, SYBR Green DNA, 72 h; series mostly up to 28.7 µM
# Summary of the method: as §2
# CP217 = assay: as above; conditions: P. falciparum in erythrocytes, SYBR Green DNA, 72 h; series mostly up to 28.7 µM
# Summary of the method: as §2
# CP237 = assay: as above; conditions: P. falciparum in erythrocytes, SYBR Green DNA, 72 h; series mostly up to 28.7 µM
# Summary of the method: as §2
# CP238 = assay: as above; conditions: P. falciparum in erythrocytes, SYBR Green DNA, 72 h; series mostly up to 28.7 µM
# Summary of the method: as §2
# CP247 = assay: as above; conditions: P. falciparum in erythrocytes, SYBR Green DNA, 72 h; series mostly up to 28.7 µM
# Summary of the method: as §2
# CP252 = assay: as above; conditions: P. falciparum in erythrocytes, SYBR Green DNA, 72 h; series mostly up to 28.7 µM
# Summary of the method: as §2
# Rap guanine nucleotide exchange factor 3 (Homo sapiens), sequence (O95398 whole entry, looked up): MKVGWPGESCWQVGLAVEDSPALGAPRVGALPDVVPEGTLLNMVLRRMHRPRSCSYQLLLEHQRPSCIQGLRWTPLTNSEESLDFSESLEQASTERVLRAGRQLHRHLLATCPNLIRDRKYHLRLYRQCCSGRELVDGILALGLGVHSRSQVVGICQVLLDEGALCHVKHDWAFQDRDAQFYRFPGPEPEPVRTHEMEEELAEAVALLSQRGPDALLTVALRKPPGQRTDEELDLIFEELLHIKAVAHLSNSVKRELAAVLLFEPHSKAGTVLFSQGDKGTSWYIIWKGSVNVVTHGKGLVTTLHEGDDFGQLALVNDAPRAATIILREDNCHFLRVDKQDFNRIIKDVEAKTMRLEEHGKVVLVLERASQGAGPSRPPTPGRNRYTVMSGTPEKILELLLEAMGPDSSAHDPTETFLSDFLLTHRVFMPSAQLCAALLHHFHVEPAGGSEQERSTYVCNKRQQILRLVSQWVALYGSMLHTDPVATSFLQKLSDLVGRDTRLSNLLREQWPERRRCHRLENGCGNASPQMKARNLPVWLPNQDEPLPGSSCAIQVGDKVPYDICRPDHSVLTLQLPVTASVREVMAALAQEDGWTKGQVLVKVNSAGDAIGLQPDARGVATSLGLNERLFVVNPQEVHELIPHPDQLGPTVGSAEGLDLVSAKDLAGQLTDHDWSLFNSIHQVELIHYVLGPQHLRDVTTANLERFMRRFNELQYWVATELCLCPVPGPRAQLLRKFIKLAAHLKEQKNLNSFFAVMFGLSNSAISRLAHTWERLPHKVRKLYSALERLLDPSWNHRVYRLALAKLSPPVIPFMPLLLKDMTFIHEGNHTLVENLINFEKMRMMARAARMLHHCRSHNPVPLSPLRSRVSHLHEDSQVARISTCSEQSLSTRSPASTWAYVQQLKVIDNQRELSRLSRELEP
# Ubiquitin carboxyl-terminal hydrolase 1 (Homo sapiens), sequence (O94782 whole entry, looked up): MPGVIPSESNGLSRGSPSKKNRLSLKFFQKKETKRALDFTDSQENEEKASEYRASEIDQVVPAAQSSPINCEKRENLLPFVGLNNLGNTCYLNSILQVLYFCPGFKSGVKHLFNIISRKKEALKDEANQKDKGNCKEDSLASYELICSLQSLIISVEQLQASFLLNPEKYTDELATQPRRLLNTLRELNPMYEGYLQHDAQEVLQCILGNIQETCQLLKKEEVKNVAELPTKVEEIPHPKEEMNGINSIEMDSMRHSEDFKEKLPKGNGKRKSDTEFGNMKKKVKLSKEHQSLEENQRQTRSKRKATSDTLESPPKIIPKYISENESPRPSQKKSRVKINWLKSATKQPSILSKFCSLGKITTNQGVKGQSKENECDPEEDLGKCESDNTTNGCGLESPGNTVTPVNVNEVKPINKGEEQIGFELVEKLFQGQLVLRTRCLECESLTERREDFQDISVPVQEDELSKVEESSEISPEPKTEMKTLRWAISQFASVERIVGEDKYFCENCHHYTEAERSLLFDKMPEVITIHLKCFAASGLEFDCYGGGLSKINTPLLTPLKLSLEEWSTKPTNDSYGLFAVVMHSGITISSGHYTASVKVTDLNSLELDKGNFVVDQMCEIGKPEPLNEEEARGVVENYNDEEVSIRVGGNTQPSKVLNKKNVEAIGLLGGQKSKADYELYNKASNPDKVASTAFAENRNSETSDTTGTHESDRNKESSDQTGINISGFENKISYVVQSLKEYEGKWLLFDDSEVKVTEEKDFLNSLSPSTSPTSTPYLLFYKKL
# Luciferin 4-monooxygenase (Photinus pyralis), sequence (P08659 whole entry, looked up): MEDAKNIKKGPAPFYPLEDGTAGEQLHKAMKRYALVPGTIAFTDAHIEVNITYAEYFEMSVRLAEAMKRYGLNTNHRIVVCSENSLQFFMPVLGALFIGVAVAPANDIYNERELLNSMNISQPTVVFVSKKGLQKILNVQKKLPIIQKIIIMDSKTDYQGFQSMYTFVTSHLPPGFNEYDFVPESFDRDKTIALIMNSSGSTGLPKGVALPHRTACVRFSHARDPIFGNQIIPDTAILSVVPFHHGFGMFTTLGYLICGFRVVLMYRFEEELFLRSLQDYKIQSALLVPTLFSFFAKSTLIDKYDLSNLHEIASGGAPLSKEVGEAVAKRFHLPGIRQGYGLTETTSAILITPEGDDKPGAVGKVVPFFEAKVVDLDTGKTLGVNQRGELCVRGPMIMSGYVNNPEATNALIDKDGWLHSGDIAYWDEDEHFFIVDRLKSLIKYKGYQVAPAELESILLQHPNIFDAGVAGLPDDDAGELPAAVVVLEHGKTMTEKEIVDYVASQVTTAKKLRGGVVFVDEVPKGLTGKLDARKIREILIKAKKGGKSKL
# ATP-dependent 6-phosphofructokinase (Trypanosoma brucei brucei), sequence (O15648 whole entry, looked up): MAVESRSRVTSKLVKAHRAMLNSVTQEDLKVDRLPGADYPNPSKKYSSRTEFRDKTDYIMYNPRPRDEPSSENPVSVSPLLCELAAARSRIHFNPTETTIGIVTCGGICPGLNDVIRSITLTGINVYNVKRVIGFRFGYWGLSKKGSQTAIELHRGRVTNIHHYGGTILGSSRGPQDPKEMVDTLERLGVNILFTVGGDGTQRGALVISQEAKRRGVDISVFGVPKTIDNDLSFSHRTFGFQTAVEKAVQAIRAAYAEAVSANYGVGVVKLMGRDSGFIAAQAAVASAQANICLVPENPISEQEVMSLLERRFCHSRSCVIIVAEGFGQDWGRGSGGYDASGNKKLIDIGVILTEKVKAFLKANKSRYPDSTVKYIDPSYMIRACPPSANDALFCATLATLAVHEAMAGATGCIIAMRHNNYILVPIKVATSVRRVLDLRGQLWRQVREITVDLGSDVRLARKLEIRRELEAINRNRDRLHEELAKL
structure (smiles),measurement,setting,value
C=C[C@]1(C)C[C@@H](OC(=O)CSCCN(CC)CC)[C@]2(C)C(C)CC[C@]3(CCC(=O)[C@H]32)[C@@H](C)[C@@H]1O (stereo partly specified),outcome,[1],inactive
same,Potency,[2],inactive
same,Potency,[3],inactive
same,Potency,[4],inactive
same,Potency,[5],inactive
same,Potency,[6],inactive
same,Potency,[7],inactive
same,Potency,[8],inactive
same,Potency,[9],inactive
same,Potency,[10],inactive
same,Potency,[11],10 µM (active)
same,Potency,7G8,11.2 µM (active)
same,Potency,AA1029,5.01 µM (active)
same,Potency,AS120,10 µM (active)
same,Potency,ATS189,8.91 µM (active)
same,Potency,ATS95,7.94 µM (active)
same,Potency,C2A,11.2 µM (active)
same,Potency,CP185,5.01 µM (active)
same,Potency,CP191,7.94 µM (active)
same,Potency,CP192,inactive
same,Potency,CP194,7.57 µM (active)
same,Potency,CP217,10 µM (active)
same,Potency,CP237,8.91 µM (active)
same,Potency,CP238,11.2 µM (active)
same,Potency,CP247,6.31 µM (active)
same,Potency,CP252,7.08 µM (active)
